Out of some 5,500 compounds screened, about 2,000 (36%) were called active. Not shown: some 18% with an inconclusive outcome. Rule as the data show it: active = normalized growth mostly below about 0.91 (no sharp cut-off); inconclusive = no clear call, values can overlap the other calls; inactive = mostly above about 0.92. Some of the results follow.
Experiment: chemical genetic growth profiling, strain panel (AID 1159580);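 also: tested at 20 µM; growth read once vehicle control cultures reached saturation at 30 °C; 1 = growth at the plate median or of vehicle wells; lower values mean less growth of the strain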
Details: S. cerevisiae deletion strains, growth OD
[1] = locus YHR030C, strain SLT2, hits give low values
[2] = locus YJL095W, strain BCK1, hits give low values

Measured: normalized growth

CC(C)c1c(CN(C)C(C)Cc2ccccc2)n(C)n(-c2ccccc2)c1=O (configuration not stated)
inactive: [1] 0.997 | locus YHR079C, strain IRE1, hits give low values 1.01 | [2] 0.992 | locus YJR066W, strain TOR1, hits give low values 0.938 | locus YLR113W, strain HOG1, hits give low values 1.01 | locus YNL183C, strain NPR1, hits give low values 0.935 | locus YOR231W, strain MKK1, hits give low values 1 | locus YPL256C, strain CLN2, hits give low values 0.971

C=C1CCC(OC(C)=O)/C(C)=C/C[C@@H]2[C@@H]1CC2(C)C (some centres not stated)
inactive: locus YAL021C, strain ccr4, hits give low values 1.01 | locus YAL026C, strain drs2, hits give low values 1.01 | locus YAL030W, strain snc1, hits give low values 1.01 | locus YBL061C, strain skt5, hits give low values 1.01 | locus YBR009C, strain hhf1, hits give low values 1.01 | locus YBR021W, strain FUR4, hits give low values 1.02 | locus YBR023C, strain chs3, hits give low values 1.01 | locus YBR171W, strain sec66, hits give low values 1 | locus YBR229C, strain ROT2, hits give low values 1 | locus YBR231C, strain swc5, hits give low values 1.01 | locus YBR279W, strain paf1, hits give low values 1.01 | locus YCL011C, strain gbp2, hits give low values 1.02 | locus YCL016C, strain dcc1, hits give low values 1.01 | locus YCL029C, strain bik1, hits give low values 1.03 | locus YCL061C, strain MRC1, hits give low values 1.01 | locus YCL069W, strain vba3, hits give low values 1.01 | locus YCR088W, strain abp1, hits give low values 1.01 | locus YDL005C, strain med2, hits give low values 1.01 | locus YDL035C, strain GPR1, hits give low values 1.01 | locus YDL040C, strain nat1, hits give low values 1.01 | locus YDL074C, strain BRE1, hits give low values 1.02 | locus YDL101C, strain DUN1, hits give low values 1.02 | locus YDL185W, strain tfp1, hits give low values 1.03 | locus YDL192W, strain arf1, hits give low values 1.02 | locus YDR001C, strain nth1, hits give low values 1 | locus YDR069C, strain doa4, hits give low values 1.03 | locus YDR101C, strain arx1, hits give low values 0.983 | locus YDR137W, strain rgp1, hits give low values 0.929 | locus YDR159W, strain sac3, hits give low values 1.02 | locus YDR162C, strain NBP2, hits give low values 0.997 | locus YDR195W, strain ref2 1.02 | locus YDR297W, strain sur2, hits give low values 1.02 | locus YDR318W, strain mcm21, hits give low values 1.03 | locus YDR334W, strain swr1, hits give low values 1.01 | locus YDR335W, strain msn5, hits give low values 1.01 | locus YDR388W, hits give low values 1.02 | locus YDR392W, strain spt3, hits give low values 0.812 | locus YDR502C, strain sam2, hits give low values 1.03 | locus YEL003W, strain gim4, hits give low values 1.02 | locus YEL037C, strain rad23, hits give low values 1.01 | locus YEL061C, strain CIN8 (second series), hits give low values 1.02 | locus YER015W, strain faa2, hits give low values 1.01 | locus YER016W, strain bim1, hits give low values 1.01 | locus YER110C, hits give low values 1.03 | locus YER111C, strain swi4, hits give low values 1.01 | locus YER155C, strain BEM2 (second series), hits give low values 1.03 | locus YER155C, strain BEM2, hits give low values 1.02 | locus YER167W, strain BCK2, hits give low values 1.01 | locus YFR010W, strain ubp6, hits give low values 1.01 | locus YGL078C, strain dbp3, hits give low values 1.04 | locus YGL086W, strain mad1, hits give low values 1.01 | locus YGL167C, strain pmr1, hits give low values 1.02 | locus YGL173C, strain kem1, hits give low values 1.01 | locus YGL227W, strain vid30, hits give low values 1.03 | locus YGL240W, strain doc1, hits give low values 1.01 | locus YGL248W, strain PDE1, hits give low values 1.01 | locus YGL253W, strain hxk2, hits give low values 1.01 | locus YGR078C, strain PAC10, hits give low values 1.03 | locus YGR135W, strain pre9, hits give low values 1.05 | locus YGR252W, strain gcn5, hits give low values 1.05 | locus YHR013C, strain ard1, hits give low values 1 | locus YHR027C, strain rpn1, hits give low values 1.01 | [1] 1.01 | locus YHR079C, strain IRE1 (second series), hits give low values 1.02 | locus YHR094C, strain hxt1, hits give low values 1.01 | locus YHR129C, strain ARP1, hits give low values 1.01 | locus YHR142W, strain chs7, hits give low values 0.987 | locus YHR200W, strain rpn10, hits give low values 1 | locus YIL066C, strain RNR3, hits give low values 1 | locus YIL073C, strain SPO22, hits give low values 1.06 | locus YIL125W, strain kgd1, hits give low values 1 | locus YIR030C, strain dcg1, hits give low values 1.02 | locus YJL092W, strain hpr5, hits give low values 1.01 | locus YJL095W, strain BCK1 (second series), hits give low values 1.01 | [2] 1.02 | locus YJL115W, strain asf1, hits give low values 1.01 | locus YJL129C, strain trk1, hits give low values 0.976 | locus YJL134W, strain LCB3, hits give low values 1.01 | locus YJL154C, strain vps35, hits give low values 1.01 | locus YJL164C, strain tpk1, hits give low values 1.01 | locus YJL166W, strain qcr8, hits give low values 1 | locus YJL168C, strain set2, hits give low values 1.02 | locus YJL187C, strain SWE1 (second series), hits give low values 1.05 | locus YJL187C, strain SWE1, hits give low values 1.01 | locus YJR075W, strain HOC1, hits give low values 1.02 | locus YKL009W, strain mrt4, hits give low values 1 | locus YKL068W, hits give low values 1.01 | locus YKL085W, strain MDH1 (second series), hits give low values 1.02 | locus YKL085W, strain MDH1, hits give low values 1.02 | locus YKL160W, strain elf1, hits give low values 1 | locus YKL190W, strain CNB1, hits give low values 1.01 | locus YKR001C, strain vps1, hits give low values 0.996 | locus YKR026C, strain gcn3, hits give low values 0.987 | locus YKR091W, strain srl3, hits give low values 1.01 | locus YLL001W, strain dnm1, hits give low values 1.02 | locus YLL026W, hits give low values 1.02 | locus YLL041C, strain sdh2, hits give low values 1.01 | locus YLR027C, strain aat2, hits give low values 1 | locus YLR039C, strain RIC1, hits give low values 0.957 | locus YLR058C, strain SHM2, hits give low values 1 | locus YLR102C, strain apc9, hits give low values 1 | locus YLR221C, strain rsa3, hits give low values 1.01 | locus YLR258W, strain gsy2, hits give low values 1.01 | locus YLR262C, strain YPT6 (second series), hits give low values 0.905 | locus YLR262C, strain YPT6, hits give low values 0.932 | locus YLR268W, strain sec22, hits give low values 0.995 | locus YLR320W, strain mms22, hits give low values 0.972 | locus YLR342W, strain FKS1, hits give low values 1.01 | locus YLR357W, strain rsc2, hits give low values 1.01 | locus YLR370C, strain arc18, hits give low values 1.01 | locus YLR371W, strain rom2, hits give low values 1.03 | locus YLR384C, strain iki3, hits give low values 0.999 | locus YLR418C, strain cdc73, hits give low values 1.06 | locus YML016C, strain PPZ1, hits give low values 1.02 | locus YML032C, strain rad52, hits give low values 0.995 | locus YML120C, strain ndi1, hits give low values 1.02 | locus YML124C, strain tub3, hits give low values 1.01 | locus YMR058W, strain fet3, hits give low values 1.01 | locus YMR078C, strain ctf18, hits give low values 1.03 | locus YMR125W, strain sto1, hits give low values 1.02 | locus YMR129W, hits give low values 1.01 | locus YMR205C, strain PFK2, hits give low values 0.996 | locus YMR223W, strain ubp8, hits give low values 1.02 | locus YMR231W, strain pep5, hits give low values 1.01 | locus YMR307W, strain GAS1, hits give low values 0.973 | locus YNL067W, strain RPL9B, hits give low values 1.02 | locus YNL071W, strain lat1, hits give low values 0.99 | locus YNL209W, strain ssb2, hits give low values 1.02 | locus YNL233W, strain BNI4, hits give low values 1.04 | locus YNL248C, strain rpa49, hits give low values 0.997 | locus YNL250W, strain rad50, hits give low values 1.07 | locus YNL271C, strain bni1, hits give low values 1.01 | locus YNL298W, strain CLA4, hits give low values 1.01 | locus YNL307C, strain MCK1, hits give low values 1.02 | locus YNL322C, strain KRE1 (second series), hits give low values 1.02 | locus YNL322C, strain KRE1, hits give low values 1.01 | locus YNR049C, strain mso1, hits give low values 1.02 | locus YNR052C, strain pop2, hits give low values 1.03 | locus YOL012C, strain htz1 1.04 | locus YOL147C, strain pex11, hits give low values 1.02 | locus YOR001W, strain rrp6, hits give low values 1.02 | locus YOR061W, strain CKA2, hits give low values 1 | locus YOR069W, strain VPS5, hits give low values 1.01 | locus YOR070C, strain gyp1, hits give low values 1 | locus YOR080W, strain dia2, hits give low values 1.01 | locus YOR083W, strain WHI5, hits give low values 1.01 | locus YOR106W, strain vam3, hits give low values 0.994 | locus YOR136W, strain idh2, hits give low values 0.997 | locus YOR144C, strain elg1, hits give low values 1.01 | locus YOR184W, strain ser1, hits give low values 0.992 | locus YOR265W, strain rbl2, hits give low values 1.01 | locus YOR270C, strain vph1, hits give low values 0.909 | locus YOR290C, strain snf2, hits give low values 0.963 | locus YOR316C, strain cot1, hits give low values 1.02 | locus YPL051W, strain arl3, hits give low values 0.994 | locus YPL055C, strain LGE1, hits give low values 1.04 | locus YPL078C, strain atp4, hits give low values 1 | locus YPL106C, strain sse1, hits give low values 1.05 | locus YPL240C, strain hsp82, hits give low values 1.01 | locus YPR119W, strain clb2, hits give low values 1.01 | locus YPR141C, strain kar3, hits give low values 1.02 | locus YPR163C, strain tif3, hits give low values 1 | locus YPR167C, strain met16, hits give low values 1.02 | strain wtn01, hits give low values 1
